Counter-ions that a name gives are not always drawn.
Experiments:
[1] = tested on: Staphylococcus aureus MW2 delta-mecA (mecA-); experiment: normalized GFP fluorescence (growth of mecA- strain) (fraction of control range); higher = more growth of mecA- strain; settings: compound concentration: 150 uM; cefoxitin: subinhibitory; fluorescent label: GFP
In short: (§1)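 Compound at 150 μM (1.5% DMSO) in 1536-well plates received 5 µL/well of pre-induced S. aureus MW2 cells mixed 1:1, gene-carrying with DsRed and gene-deleted with GFP, in LB with a daily-set subinhibitory antibiotic dose, single replicate. After 20 h unshaken at 37 °C, 90% humidity, DsRed (540/590) and GFP (485/520) were measured and scaled per plate between single-strain control medians. Plates with high untreated ratios and rows with DsRed/GFP >10 were excluded.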

[2] = tested on: Staphylococcus aureus MW2 (mecA+); experiment: normalized DsRed fluorescence (growth of mecA+ strain) (fraction of control range); higher = more growth of mecA+ strain; settings: compound concentration: 150 uM; cefoxitin: subinhibitory; fluorescent label: DsRed
In short: as §1

C[N+](C)(C)C[C@H](O)CC(=O)[O-]
normalized GFP fluorescence [1]: 0.791 | normalized DsRed fluorescence [2]: 0.508

CCCCC(CC)COC(=O)C=Cc1ccc(OC)cc1 (configuration not stated)
normalized GFP fluorescence [1]: 0.289 | normalized DsRed fluorescence [2]: 0.473

O=C(/C=C/c1cccc(S(=O)(=O)Nc2ccccc2)c1)NO [Belinostat (PXD101)]
normalized GFP fluorescence [1]: 0.364 | normalized DsRed fluorescence [2]: 1.16

CN(C)CCOC(=O)C(c1ccccc1)C1(O)CCCC1 (configuration not stated)
normalized GFP fluorescence [1]: 0.34 | normalized DsRed fluorescence [2]: 0.757

CCCCN1CCCCC1C(=O)Nc1c(C)cccc1C (configuration not stated)
normalized GFP fluorescence [1]: 0.62 | normalized DsRed fluorescence [2]: 0.887

NS(=O)(=O)c1cc(C2(O)NC(=O)c3ccccc32)ccc1Cl (configuration not stated)
normalized GFP fluorescence [1]: 0.344 | normalized DsRed fluorescence [2]: 0.584

CC(C)(C)NC[C@H](O)COc1nsnc1N1CCOCC1
normalized GFP fluorescence [1]: 0.208 | normalized DsRed fluorescence [2]: 0.811

CCCCC(=O)O[C@H]1CC[C@H]2[C@@H]3CCc4cc(O)ccc4[C@H]3CC[C@]12C
normalized GFP fluorescence [1]: 0.109 | normalized DsRed fluorescence [2]: 0.605

CC#CCn1c(N2CCC[C@@H](N)C2)nc2c1c(=O)n(Cc1nc(C)c3ccccc3n1)c(=O)n2C
normalized GFP fluorescence [1]: 0.315 | normalized DsRed fluorescence [2]: 0.667

COCCOC(=O)C1=C(C)NC(C)=C(C(=O)OC(C)C)C1c1cccc([N+](=O)[O-])c1 (configuration not stated)
normalized GFP fluorescence [1]: 0.032 | normalized DsRed fluorescence [2]: 0.85

Cc1ccc(Nc2c(F)cccc2Cl)c(CC(=O)O)c1
normalized GFP fluorescence [1]: 0.0553 | normalized DsRed fluorescence [2]: 0.183

CCN1CCCC1CNC(=O)c1cc(S(N)(=O)=O)ccc1OC (configuration not stated)
normalized GFP fluorescence [1]: 0.362 | normalized DsRed fluorescence [2]: 0.764

CCOC(=O)[C@H](CCc1ccccc1)N[C@H]1CCCN2CCC[C@@H](C(=O)O)N2C1=O [Cilazapril monohydrate (Inhibace)]
normalized GFP fluorescence [1]: 0.646 | normalized DsRed fluorescence [2]: 0.59

Nc1ccc(S(=O)(=O)Nc2ccccn2)cc1
normalized GFP fluorescence [1]: 0.364 | normalized DsRed fluorescence [2]: 0.542

CC(C)(C)NCC(O)COc1cccc2c1CCC(=O)N2 (configuration not stated)
normalized GFP fluorescence [1]: 0.243 | normalized DsRed fluorescence [2]: 1.11

CCOC(=O)OC(C)OC(=O)[C@@H]1N2C(=O)[C@@H](NC(=O)[C@H](N)c3ccccc3)[C@H]2SC1(C)C (some centres not stated)
normalized GFP fluorescence [1]: 0.00819 | normalized DsRed fluorescence [2]: 0.591

N[C@H](C(=O)O)[C@H](O)c1ccc(O)c(O)c1 [Droxidopa (L-DOPS)]
normalized GFP fluorescence [1]: -0.00088 | normalized DsRed fluorescence [2]: 1.79

Cc1ccc(N(CC2=NCCN2)c2cccc(O)c2)cc1
normalized GFP fluorescence [1]: 0.3 | normalized DsRed fluorescence [2]: 0.634

CC(NCCc1ccc(O)cc1)C(O)c1ccc(O)cc1 (configuration not stated)
normalized GFP fluorescence [1]: 0.828 | normalized DsRed fluorescence [2]: 0.736

O=C1O[C@H]([C@@H](O)CO)C(O)=C1O
normalized GFP fluorescence [1]: 0.78 | normalized DsRed fluorescence [2]: 0.485

CC(C)(O/N=C(\C(=O)N[C@@H]1C(=O)N2C(C(=O)[O-])=C(C[n+]3ccccc3)CS[C@H]12)c1csc(N)n1)C(=O)O
normalized GFP fluorescence [1]: 0.00772 | normalized DsRed fluorescence [2]: 1.28

CCOC(=O)[C@H](CCc1ccccc1)N[C@H]1CS[C@H](c2cccs2)CN(CC(=O)O)C1=O [Temocapril HCl]
normalized GFP fluorescence [1]: 0.372 | normalized DsRed fluorescence [2]: 0.936

CC1=C(/C=C/C(C)=C/C=C/C(C)=C/C(=O)O)C(C)(C)CCC1
normalized GFP fluorescence [1]: -0.00103 | normalized DsRed fluorescence [2]: 0.642

CC(COc1ccccc1)NC(C)C(O)c1ccc(O)cc1 (configuration not stated)
normalized GFP fluorescence [1]: 0.474 | normalized DsRed fluorescence [2]: 0.631

CC(=O)O[C@]1(C(C)=O)CC[C@H]2[C@@H]3C=C(C)C4=CC(=O)CC[C@]4(C)[C@H]3CC[C@@]21C
normalized GFP fluorescence [1]: 0.381 | normalized DsRed fluorescence [2]: 0.78

CC(=O)OCC(=O)[C@@]1(OC(C)=O)[C@@H](C)C[C@H]2[C@@H]3C[C@H](F)C4=CC(=O)C=C[C@]4(C)[C@@]3(F)[C@@H](O)C[C@@]21C
normalized GFP fluorescence [1]: 0.256 | normalized DsRed fluorescence [2]: 1.11

CCc1nn(CCCN2CCN(c3cccc(Cl)c3)CC2)c(=O)n1CCOc1ccccc1
normalized GFP fluorescence [1]: 0.108 | normalized DsRed fluorescence [2]: 0.736

CO[C@H]1C(=O)[C@]2(C)[C@@H](OC)C[C@H]3OC[C@@]3(OC(C)=O)[C@H]2[C@H](OC(=O)c2ccccc2)[C@]2(O)C[C@H](OC(=O)[C@H](O)[C@@H](NC(=O)OC(C)(C)C)c3ccccc3)C(C)=C1C2(C)C [Cabazitaxel (Jevtana)]
normalized GFP fluorescence [1]: 0.256 | normalized DsRed fluorescence [2]: 1.24

Cc1nnc(NS(=O)(=O)c2ccc(N)cc2)s1
normalized GFP fluorescence [1]: 0.326 | normalized DsRed fluorescence [2]: 1.88

CC(C)(C)c1ccc(C(O)CCCN2CCC(C(O)(c3ccccc3)c3ccccc3)CC2)cc1 (configuration not stated)
normalized GFP fluorescence [1]: 0.00757 | normalized DsRed fluorescence [2]: 0.056

C=CC[N+]1([C@H]2C[C@H]3[C@@H]4CC[C@H]5C[C@H](O)[C@@H](N6CCOCC6)C[C@]5(C)[C@H]4CC[C@]3(C)[C@H]2OC(C)=O)CCCC1
normalized GFP fluorescence [1]: 0.279 | normalized DsRed fluorescence [2]: 0.667

Cc1ccccc1C(OCCN(C)C)c1ccccc1 (configuration not stated)
normalized GFP fluorescence [1]: 0.779 | normalized DsRed fluorescence [2]: 1.23

Clc1ccc(C(Cn2ccnc2)OCc2c(Cl)cccc2Cl)c(Cl)c1 (configuration not stated) [Isoconazole nitrate (Travogen)]
normalized GFP fluorescence [1]: -0.00251 | normalized DsRed fluorescence [2]: 0.00958

Cc1ncc([N+](=O)[O-])n1CC(O)CCl (configuration not stated)
normalized GFP fluorescence [1]: 0.488 | normalized DsRed fluorescence [2]: 0.705

CN(C)CCC(c1ccccc1)c1ccccn1 (configuration not stated)
normalized GFP fluorescence [1]: 0.504 | normalized DsRed fluorescence [2]: 0.799

CS(=O)(=O)CCNCc1ccc(-c2ccc3ncnc(Nc4ccc(OCc5cccc(F)c5)c(Cl)c4)c3c2)o1 [Lapatinib Ditosylate (Tykerb)]
normalized GFP fluorescence [1]: -0.0239 | normalized DsRed fluorescence [2]: 1.52

NS(=O)(=O)c1cc(C(=O)O)c(NCc2ccco2)cc1Cl
normalized GFP fluorescence [1]: 0.306 | normalized DsRed fluorescence [2]: 0.841

CCc1ccc(CCOc2ccc(CC3SC(=O)NC3=O)cc2)nc1 (configuration not stated)
normalized GFP fluorescence [1]: 0.499 | normalized DsRed fluorescence [2]: 0.952

CN(C)CCCN1c2ccccc2Sc2ccccc21
normalized GFP fluorescence [1]: -0.00898 | normalized DsRed fluorescence [2]: 1.06

CN1CCN(c2c(F)cc3c(=O)c(C(=O)O)cn(CCF)c3c2F)CC1 [Fleroxacin (Quinodis)]
normalized GFP fluorescence [1]: 0.0169 | normalized DsRed fluorescence [2]: 0.075

N#CC[C@H](C1CCCC1)n1cc(-c2ncnc3[nH]ccc23)cn1
normalized GFP fluorescence [1]: 0.187 | normalized DsRed fluorescence [2]: 0.956

c1ccc([C@H]2CN3CCSC3=N2)cc1
normalized GFP fluorescence [1]: 0.522 | normalized DsRed fluorescence [2]: 0.535

CCCc1nc(C(C)(C)O)c(C(=O)OCc2oc(=O)oc2C)n1Cc1ccc(-c2ccccc2-c2nnn[nH]2)cc1
normalized GFP fluorescence [1]: 0.0265 | normalized DsRed fluorescence [2]: 0.605

NNC(=O)c1ccncc1
normalized GFP fluorescence [1]: 0.19 | normalized DsRed fluorescence [2]: 1.03

N#Cc1ccc2[nH]cc(CCCCN3CCN(c4ccc5oc(C(N)=O)cc5c4)CC3)c2c1
normalized GFP fluorescence [1]: 0.0415 | normalized DsRed fluorescence [2]: 0.987

CC(C)NCC(O)COc1cccc2[nH]ccc12 (configuration not stated)
normalized GFP fluorescence [1]: 0.242 | normalized DsRed fluorescence [2]: 1.01

From the supplement of paper PMC7695840
